Data on 18 compounds can be found in PubChem BioAssay.

Each structure is given as a SMILES string. The source made the active and inactive calls. The rule behind the calls is not given here.

For this test, the target named is Pantothenate synthetase (Mycobacterium tuberculosis (strain ATCC 25618 / H37Rv)) (UniProt P9WIL5). The experiment in a line: Recombinant Mtb pantothenate synthetase (PanC) inhibitors, coupled enzyme, confirmatory (AID 375).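 Note: 0% = full reaction with vehicle and 100% = no enzyme background.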 The following applies: coupled enzyme assay; at 10 µM, hits give high values.
Pantothenate synthetase (Mycobacterium tuberculosis (strain ATCC 25618 / H37Rv)), sequence (P9WIL5 whole entry, looked up): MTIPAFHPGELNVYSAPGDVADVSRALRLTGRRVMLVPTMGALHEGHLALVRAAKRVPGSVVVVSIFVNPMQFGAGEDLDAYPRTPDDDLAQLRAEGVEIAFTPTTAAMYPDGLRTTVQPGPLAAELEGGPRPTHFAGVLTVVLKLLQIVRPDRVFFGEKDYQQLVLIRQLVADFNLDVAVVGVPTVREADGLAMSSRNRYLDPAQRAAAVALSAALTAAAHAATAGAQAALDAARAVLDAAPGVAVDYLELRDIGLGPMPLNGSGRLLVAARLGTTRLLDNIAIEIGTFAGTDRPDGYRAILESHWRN
With `CCN(C(=O)CCc1nc(-c2ccccc2F)no1)c1cc(OC)ccc1OC`, the inhibition was 0% (inactive).

Consider `CCCS(=O)(=O)N1CCC(C(=O)N2CCCC2)CC1`, for which the inhibition is 7% (inactive).

Regarding `CCc1nc2sc(C)c(C)c2c(=O)n1CCO`, the inhibition was 7% (inactive).

As to `Cc1ccc(-c2cc(C(F)(F)F)n3nc(C(=O)N4CCCC4)cc3n2)cc1`, the inhibition is 5% (inactive).

As to `COC(=O)c1ccc(NC(=O)CN2CCCC2)cc1`, the inhibition is 0% (inactive).

On to `CCCCn1nnnc1NCc1cccs1`, for which the inhibition was 0% (inactive).

As for `Cc1cc(C)n(S(=O)(=O)Cc2ccccc2)n1`, the inhibition was 0% (inactive).

With `CCOC(=O)Cc1nnc2c(Nc3ccc(C)cc3)nc3nonc3n12`, the inhibition was 1% (inactive).

As for `COc1ccc(-n2ncc3c(N4CCN(c5cccc(C)c5C)CC4)ncnc32)cc1`, the inhibition was 0% (inactive).

`COCCNC(=O)CCCCCN1C(=O)CCC1=O`: the inhibition was 7% (inactive).

Take `Cc1nnc2sc(-c3cccc(NC(=O)c4cccnc4)c3)nn12`: the inhibition was 0% (inactive).

Consider `CCN(CC)CCn1c(OC)cc(=O)[nH]c1=O`, for which the inhibition is 0% (inactive).

For `COCCOC(=O)c1c(C)nc(SCC(=O)Nc2ccc(OC)cc2)c(C#N)c1-c1ccco1`, the inhibition is 0% (inactive).

In the case of `CN1CCc2c(sc3c2c(=O)n(-c2ccccc2)c2nnc(SCc4ccccc4)n32)C1`, the inhibition was 4% (inactive).

Turning to `Cc1c(NC(=O)c2ccc(=O)oc2)c(=O)n(-c2ccccc2)n1C`, the inhibition was 6% (inactive).

With `O=C(CSc1nnnn1C1CCCC1)NCc1ccc2c(c1)OCO2`, the inhibition is 0% (inactive).

For `O=C(CCNC(=O)c1ccc(Br)o1)NC1CCCC1`, the inhibition was 0% (inactive).

As to `O=C(Cn1ncc2c1-c1ccccc1OC2)N1CCN(c2ccccn2)CC1`, the inhibition is 0% (inactive).

Usually inhibition stands for the relative decrease from the control value, in per cent.
